According to PubChem BioAssay:
Several values for one entry are separate records, joined by “and”; a condition that tells them apart may be missing. Identical values can stand only once. Activity calls are given as the source filed them.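 The calls were made as follows, unless noted: active = inhibition at or above 50% relative to wild type and mutant plate controls; inactive = inhibition below 50%.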

Assays:
[1] = inhibitors of TNFa-induced NFkB p65 translocation, primary screen, imaging, HUVEC, MLSMR starter and 10KST1 sets (AID 438;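 active = inhibition above 20% together with a positive visual image hit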;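 also: compound added about 3h40 before a 20 min TNFalpha stimulation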;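 as to inhibition: signal is the nuclear over cytoplasmic p65 intensity ratio per well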); details: HUVEC TNFa-induced p65 nuclear translocation; cell count: measured here: nuclei count (cytotoxicity indicator), at 2.08 µM; inhibition: at 2 µM, stronger effect = higher value, 0% TNFa-plus-vehicle, 100% no-TNFa wells
[2] = reduction of polyQ htt aggregates in cells – imaging, exon1htt(103Q)mCFP cells, high-content imaging, primary screen (AID 483;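 active = visual image review flags a hit and inhibition of aggregation exceeds 20%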;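 also: compound exposure lasted 3 days before fixation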;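 as to nuclei count: percent of the per-plate median nuclei count of sample wells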); details: exon1htt(103Q)mCFP cell line, aggregate imaging, at 2 µM; inhibition of aggregation: stronger effect = higher value; nuclei count: measured here: cell count, toxicity
[3] = endothelial E-selectin expression blockers – imaging, HUVEC, immunofluorescence, MLSMR starter and 10KST1 sets, primary screen (AID 487;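 active = visually confirmed hit in the image check and inhibition above 20%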;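 as to inhibition: signal is fraction of cell area covered by stained E-selectin grains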;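 as to nuclei count: 100% = median nuclei count of all wells on the same plate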); details: HUVEC TNFalpha-induced E-selectin immunofluorescence imaging, at 2 µM; inhibition: stronger effect = higher value; nuclei count: measured here: cell number, toxicity
[4] = Primary imaging screen for DUSP6 inhibitors that restore phospho-Erk in transfected HeLa cells, chemical complementation (AID 609;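 active = compounds giving at least 50% inhibition in the cell-based MKP-3 phosphatase rescue imaging test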;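 as to inhibition: phospho-Erk level distribution per well compared with pooled transfected vehicle control wells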); details: HeLa MKP-3 transfected, phospho-Erk imaging KS statistic, at 10 µM, cells stimulated with TPA for 15 min
[5] = target: Dual specificity protein phosphatase 6 (Homo sapiens) (UniProt Q16828); experiment: as above; details: HeLa MKP-3 transfected, phospho-Erk imaging KS statistic; at 10 µM; stronger effect = higher value; cells stimulated with TPA for 15 min
Dual specificity protein phosphatase 6 (Homo sapiens), sequence (Q16828 whole entry, looked up): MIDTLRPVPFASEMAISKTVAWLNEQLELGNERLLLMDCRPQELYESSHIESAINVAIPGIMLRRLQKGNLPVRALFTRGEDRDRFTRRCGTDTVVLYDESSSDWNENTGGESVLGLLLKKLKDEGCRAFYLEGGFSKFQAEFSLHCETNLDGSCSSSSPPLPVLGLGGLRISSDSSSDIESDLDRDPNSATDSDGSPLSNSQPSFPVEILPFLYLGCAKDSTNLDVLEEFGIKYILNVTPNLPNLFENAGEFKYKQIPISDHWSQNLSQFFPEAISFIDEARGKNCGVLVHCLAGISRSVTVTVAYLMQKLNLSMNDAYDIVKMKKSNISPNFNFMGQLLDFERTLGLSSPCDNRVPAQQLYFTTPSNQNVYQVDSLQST

[6] = target: Voltage-gated potassium channel subunit beta-2 (Rattus norvegicus) (UniProt P62483); experiment: inhibitors of rat Kvbeta2 reductase activity – biochemical, NADPH fluorescence, primary screen (AID 622;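 active = fluorescence slope higher than the sample average by over 3 SD, cut at about -0.22 in these data, passing the limit was not always enough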;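 also: slope of raw intensity against log time taken from 70 to 1610 s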); details: recombinant KvBeta, 4-cyanobenzaldehyde reduction, at 10 µM, stronger effect = higher value
Voltage-gated potassium channel subunit beta-2 (Rattus norvegicus), sequence (P62483 whole entry, looked up): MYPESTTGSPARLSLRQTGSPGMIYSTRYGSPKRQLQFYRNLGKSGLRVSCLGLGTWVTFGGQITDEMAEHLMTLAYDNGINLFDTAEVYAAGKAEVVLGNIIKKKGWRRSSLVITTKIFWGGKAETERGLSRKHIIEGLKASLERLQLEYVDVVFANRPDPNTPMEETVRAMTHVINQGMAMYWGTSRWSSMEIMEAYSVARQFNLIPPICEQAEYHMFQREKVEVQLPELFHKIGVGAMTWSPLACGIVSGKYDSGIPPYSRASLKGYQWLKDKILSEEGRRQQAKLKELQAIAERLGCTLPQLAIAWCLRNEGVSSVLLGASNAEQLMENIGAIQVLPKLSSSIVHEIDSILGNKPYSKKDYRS

[7] = target: Voltage-gated potassium channel subunit beta-2 (Rattus norvegicus) (UniProt P62483); experiment: enhancers of rat Kvbeta2 NADPH turnover – biochemical, NADPH fluorescence, primary screen (AID 623;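 active = NADPH fluorescence slope more negative than the mean of all samples by about 3 SD, 99.7% confidence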;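 also: fluorescence intensity change per second fitted from 20 to 320 s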); details: Recombinant KvBeta, NADPH fluorescence decrease slope, 10 min; at 10 µM; stronger effect = lower value
[8] = target: Alpha-2C adrenergic receptor (Homo sapiens) (UniProt P18825); experiment: compounds altering alpha2C-coupled GIRK flux – cell-based, HEK293 alpha2C/GIRK1/2, thallium flux, primary screen (AID 624;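 active = fluorescence slope after compound addition differing from the mean of all screened samples at 99.7% confidence, in either direction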;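 also: slope of fluorescence ratio to pre-addition baseline per second over 15 to 24 s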); details: thallium flux BTC fluorescence, at 10 µM, actives lie on both sides
Alpha-2C adrenergic receptor (Homo sapiens), sequence (P18825 whole entry, looked up): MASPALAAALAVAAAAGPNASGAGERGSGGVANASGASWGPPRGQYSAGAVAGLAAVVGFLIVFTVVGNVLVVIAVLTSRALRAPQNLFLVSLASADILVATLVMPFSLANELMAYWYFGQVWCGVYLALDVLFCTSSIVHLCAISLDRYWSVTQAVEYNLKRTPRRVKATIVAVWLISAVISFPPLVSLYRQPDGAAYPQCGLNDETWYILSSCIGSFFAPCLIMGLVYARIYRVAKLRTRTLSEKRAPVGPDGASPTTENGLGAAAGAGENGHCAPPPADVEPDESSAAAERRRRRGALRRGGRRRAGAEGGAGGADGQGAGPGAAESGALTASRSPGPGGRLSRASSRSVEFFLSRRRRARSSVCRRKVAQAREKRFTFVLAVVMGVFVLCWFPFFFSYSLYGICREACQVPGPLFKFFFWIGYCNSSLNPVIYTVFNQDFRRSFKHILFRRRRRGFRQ

[9] = inhibitors of larval lipid processing in zebrafish, primary screen, whole organism, PED6 fluorescence, gall bladder and intestine (AID 686;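 active = a full or partial loss of lipid-probe fluorescence in the fish gall bladder, intestine or both, judged by eye; inactive = no fluorescence loss, or compound toxic to the fish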;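 also: larvae 5 to 7 days old with five fish per well; signal comes from phospholipase A2 cleavage of quenched PED6 carried via bile; overnight exposure to compound and PED6 before scoring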); details: Zebrafish larvae PED6 lipid processing, fluorescence scoring; screened at 20 µM (by protocol)
[10] = loss of swimming-algae plug formation – whole organism, Chlamydomonas reinhardtii, WT vs cilia-less mutant, absorbance, 96-well, primary screen (AID 463189); details: Chlamydomonas reinhardtii gravitaxis, OD600 absorbance, 2 days; at 10 µM; stronger effect = higher value;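 also: 0% = wild type cc124 cells in DMSO and 100% = ciliumless bld1 mutant cells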
[11] = blockers of RIG-like receptor reporter activation – cell-based, Sendai virus stimulus, luciferase, 10K MLSCN set, TLR/RLR signaling modifier project, primary screen (AID 602276;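 active = inhibition at or above 50% at 10 µM; inactive = inhibition below 50%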;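 also: firefly luciferase from ISG56 promoter only with Renilla not read in this screen; 0% = Sendai virus plus DMSO and 100% = medium plus DMSO without virus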); details: HEK293 RL24 IRF3 luciferase reporter, at 10 µM, stronger effect = higher value
[12] = TLR3 IRF3 reporter activation blockers – cell-based, poly I:C stimulus, luciferase, 10K MLSCN set, primary screen (AID 602277;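 active = inhibition of the reporter signal at or above 50%; inactive = inhibition below 50%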); details: HEK293-TLR3 RL24 IRF3 luciferase reporter, at 10 µM, stronger effect = higher value
[13] = measured here: cell density z-score
[14] = measured here: nuclear c-Myc green intensity z-score
[15] = measured here: nuclear pErk red intensity z-score, stronger effect = higher value

SMILES | cell count [1] | inhibition [1] | inhibition of aggregation [2] | nuclei count [2] | inhibition [3] | nuclei count [3] | z-score [4, 13] | z-score [4, 14] | z-score [4, 15] | inhibition [5] | fluorescence slope [6] | NADPH fluorescence slope [7] | slope [8] | outcome [9] | inhibition [10] | inhibition [11] | inhibition [12]
CCC(CC)C1C(C#N)=C(N)Oc2n[nH]c(C)c21 (stereo not given) | 565 | -2.9% (inactive) | -28.3% (inactive) | 102% | -21.1% (inactive) | 112% | -1.42 | -0.486 | 0.51 | 5.57% (inactive) | -0.492 (inactive) | -0.000106 (inactive) | 0.00492 (inactive) | inactive | -5.48% (inactive) | 41.8% (inactive) | 50% (inactive)
Cn1c([N+](=O)[O-])cnc1COC(N)=O | 663 | -2.1% (inactive) | 6.9% (inactive) | 97.8% | -73.8% (inactive) | 138% | 0.12 | 0.491 | 1.01 | 1.48% (inactive) | -0.492 (inactive) | -3.9e-05 (inactive) | 0.00486 (inactive) | inactive | 15.2% (inactive) | 16.7% (inactive) | 40.5% (inactive)
CN(C)c1nc(N(C)C)nc(N(C)C)n1 | 680 | -4.1% (inactive) | 1.6% (inactive) | 109% | -118% (inactive) | 129% | 1.31 | -0.357 | -1.49 | 11.3% (inactive) | -0.459 (inactive) | 2.8e-05 (inactive) | 0.0048 (inactive) | inactive | 4.91% (inactive) and -7.01% (inactive) | 14.2% (inactive) | 32.5% (inactive)
c1ccc2c(CC3=NCCN3)cccc2c1 | 547 | -0.9% (inactive) | -4.4% (inactive) | 90.2% | -43.3% (inactive) | 118% | -0.259 | -0.0766 | 1 | 9.37% (inactive) | -0.503 (inactive) | -6.8e-05 (inactive) | 0.00554 (inactive) | inactive | -6.08% (inactive) | 12.4% (inactive) | 36.7% (inactive)
CCC(NC(C)C)C(O)c1ccc(O)c2[nH]c(=O)ccc12 (stereo not given) | 682 | -3% (inactive) | -11.3% (inactive) | 109% | -80% (inactive) | 142% | 0.193 | 0.138 | 0.273 | 13.3% (inactive) | -0.49 (inactive) | -3.3e-05 (inactive) | 0.00523 (inactive) | inactive | 23.9% (inactive) | 17.4% (inactive) | 45.8% (inactive)
CCCC(=O)O[C@]1(C(=O)COC(C)=O)CC[C@H]2[C@@H]3C[C@H](F)C4=CC(=O)C=C[C@]4(C)[C@@]3(F)[C@@H](O)C[C@@]21C | 642 | -9.3% (inactive) | -34.4% (inactive) | 61.6% | -95.2% (inactive) | 136% | -0.0756 | -0.093 | 0.355 | -0.493% (inactive) | -0.5 (inactive) | -5.5e-05 (inactive) | 0.00445 (inactive) | inactive | 9.17% (inactive) | 15.9% (inactive) | 48.2% (inactive)
COc1ccc(C2/C(=C(/O)c3ccc(OC(C)C)cc3)C(=O)C(=O)N2CCCN2CCOCC2)cc1 (stereo not given) | 466 | 4.1% (inactive) | -2.7% (inactive) | 102% | -19.1% (inactive) | 134% | -0.477 | 0.263 | 0.227 | -11.9% (inactive) | -0.319 (inactive) | -2e-05 (inactive) | 0.00508 (inactive) | inactive | -1.04% (inactive) | 9.78% (inactive) | 13.7% (inactive)
CN(C)C(=O)Oc1cccc([N+](C)(C)C)c1 | 531 and 586 | -9.9% (inactive) and -7.8% (inactive) | 17.2% (inactive) and -13.6% (inactive) | 74.9% and 106% | -9.8% (inactive) and -52% (inactive) | 104% and 142% | 0.51 and -0.93 | 1.04 and 0.599 | 0.404 and -0.0753 | 17.3% (inactive) and -0.493% (inactive) | -0.425 (inactive) and -0.463 (inactive) | -3.3e-06 (inactive) and -0.000178 (inactive) | 0.00518 (inactive) and 0.00527 (inactive) | inactive | -1.35% (inactive) and 24.7% (inactive) and 16% (inactive) | 14.9% (inactive) and 3.46% (inactive) | 31.8% (inactive) and 16.1% (inactive)
CN(Cc1ccccc1)Cc1c[nH]c2ccccc12 | 531 | -15.1% (inactive) | -1% (inactive) | 83.3% | -35.1% (inactive) | 121% | -0.293 | -1.22 | -1.11 | -4.27% (inactive) | -0.409 (inactive) | -4.2e-05 (inactive) | 0.00379 (inactive) | inactive | 22.7% (inactive) | 13.3% (inactive) | 24.2% (inactive)
Cc1cc(NC(=O)C2=C(O)c3ccccc3S(=O)(=O)N2C)no1 | 693 | -7.5% (inactive) | 9.1% (inactive) | 108% | -39.3% (inactive) | 120% | 0.515 | 0.415 | 0.569 | 7.39% (inactive) | -0.538 (inactive) | -2.2e-05 (inactive) | 0.00444 (inactive) | inactive | -6.68% (inactive) | 12.9% (inactive) | 25.5% (inactive)
